Only some compounds are listed: those with a hit (about 6.3% of all), similar ones and a draw of the others.
HepG2 viability = qHTS for Inhibitors of TGF-b: Cytotox Counterscreen; HepG2 CAGA-GFP viability, ATP luminescence, 18 h; Potency, µM (series often up to 46.1 µM), without a hit: top-dose activity change, negative = cytotoxicity, hits mostly cytotoxic; 0.76% of 410,000 active
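HepG2 CAGA-GFP cells (1000/well, DMEM with 1% FBS) received compound, then TGF-beta at 500 pg/mL final, and were incubated 18 hours at 37 degrees C. Viability was read by CellTiter-Glo luminescence. Media-only wells were set as complete cell-killing and DMSO as no toxicity.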
ATXN viability = Viability Counterscreen for Primary qHTS for Inhibitors of ATXN expression; Potency, µM (top dose mostly 56.7 µM), most hits filed as cytotoxic; S2 cells (HEK-293 line with an ATXN2-luciferase reporter) viability, CellTiter-Fluor protease fluorescence, 24 h; 0.49% of 400,000 active; further: nearly all actives have a fitted effect of over 40% in size
TGFb inhibitor = qHTS for Inhibitors of TGF-b; HepG2 CAGA-GFP TGF-b/SMAD3 reporter, GFP fluorescence, 18 h; TGF-beta stimulated, 500 pg/mL final; Potency, µM (highest dose often 46.1 µM), inactives show top-dose activity, negative = inhibition, hits mostly inhibitors; 1.2% of 410,000 active; further: on the % scale 0 is the no-effect control and ±100 the full control effect; nearly all actives have a fitted effect of over 65% in size
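HEPG2 CAGA-GFP reporter cells (1000/well, DMEM with 1% FBS) received compounds, then recombinant TGF-beta at 500 pg/mL final for 18 hours at 37 degrees C. Per-cell GFP summed per well was normalised to unstimulated and stimulated DMSO controls before curve fitting.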
RORg inh = qHTS for inhibitors of ROR gamma transcriptional activity | 5.4% of 310,000 active | Drosophila S2 Gal4-RORgamma UAS-luciferase reporter, 20 h | Potency, µM (titrated, usually from 53.6 µM), for the others: at the top dose activity change, negative = inhibition, usual class: inhibitors | Nuclear receptor ROR-gamma (Mus musculus), P51450; further: on the % scale 0 is the no-effect control and ±100 the full control effect; nearly all actives have a fitted effect of over 60% in size
Target sequence (P51450 whole entry, looked up, the tested form may be a part): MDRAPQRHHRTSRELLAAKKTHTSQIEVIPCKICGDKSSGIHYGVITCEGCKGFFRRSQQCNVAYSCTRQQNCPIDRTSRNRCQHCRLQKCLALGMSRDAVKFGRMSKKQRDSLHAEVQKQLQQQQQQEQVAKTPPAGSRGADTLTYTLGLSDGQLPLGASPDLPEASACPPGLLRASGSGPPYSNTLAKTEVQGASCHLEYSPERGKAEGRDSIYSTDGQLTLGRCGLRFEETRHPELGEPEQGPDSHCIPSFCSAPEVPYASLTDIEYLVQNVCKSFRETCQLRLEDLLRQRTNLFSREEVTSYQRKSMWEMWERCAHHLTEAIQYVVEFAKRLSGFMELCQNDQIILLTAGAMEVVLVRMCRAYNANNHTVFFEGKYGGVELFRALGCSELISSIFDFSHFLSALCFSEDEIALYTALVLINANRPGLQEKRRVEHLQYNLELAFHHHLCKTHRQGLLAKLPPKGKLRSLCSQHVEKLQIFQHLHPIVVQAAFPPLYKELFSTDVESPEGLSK
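Luciferase reporter read in Schneider cells carrying Gal4-RORγ (mouse) and UAS-Photinus luciferase; cells given compound 1 h before 700 uM copper sulfate induction, then incubated 20 h at ambient temperature.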
VP16 counter = VP16 counterscreen qHTS for inhibitors of ROR gamma transcriptional activity | 3.5% of 310,000 active | Potency, µM (highest dose often 53.6 µM), inactives show top-dose activity, negative = inhibition, actives largely listed as inhibitors | Drosophila S2 Gal4-VP16 UAS-luciferase, luminescence, 20 h | AID 2546, 2010;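 further: Gal4-VP16 expression switched on by copper sulfate through the metallothionein promoter; on the % scale 0 is the no-effect control and ±100 the full control effect; nearly all actives have a fitted effect of over 50% in size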
ATXN2 expr inh = Primary qHTS for Inhibitors of ATXN expression | HEK-293 ATXN2-luciferase reporter, luminescence, 24 h | Potency, µM (top dose mostly 57 µM), for the others: at the highest dose activity change, negative = inhibition, usual class: inhibitors | 0.72% of 360,000 active | AID 1745845, 2022; further: on the % scale 0 is the no-effect control and ±100 the full control effect; nearly all actives have a fitted effect of over 55% in size
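ATXN2-luciferase reporter cells (luciferase flanked by upstream and downstream ATXN2 gene portions) were treated 24 h at 37 °C with compounds at up to 57 uM. SteadyGlo luminescence gave expression; GF-AFC fluorescence gave viability.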
Starred values were filed as active, the others as inactive; i = inactive; ? = inconclusive; . = no result given; [ ] = remark or other dose. The call rests on the fitted dose curve; in most records, active means well fitted curve in the direction sought with a large enough effect; inconclusive means small, poorly fitted or top-dose-only effect, or another doubt; inactive means no such curve, though single readings can be large; an effect the other way counts as inactive or inconclusive. Potency means the concentration at half of the fitted maximal effect.

SMILES | HepG2 viability | ATXN viability | TGFb inhibitor | RORg inh | VP16 counter | ATXN2 expr inh
O=c1[nH]c(N/N=C/c2cc3c(cc2[N+](=O)[O-])OCO3)nc2ccccc12 | 6.2% | i | -2.8% | -19.2% | 24.6% | .
O=C1[C@H](Oc2ccccc2)[C@@H](c2ccncc2)N1c1ccncc1 | -3.3% | i | -8.0% | . | . | 9.7%
CCS(=O)(=O)c1ncc(N(Cc2ccco2)Cc2sccc2C)c(C(=O)Nc2ccc(C)cc2C)n1 | -9.8% | i | -20.7% | . | . | 10.0%
C/C(N)=C(/C#N)C(=O)COC(=O)c1ccc(OCC2CCCO2)cc1 (configuration not stated) | -5.2% | i | 5.2% | 19.5% | -14.0% | 39.1%
Cc1ccc(NC(=S)NC2CCN(Cc3ccccc3)CC2)cc1 | -15.5% | i | -22.4% | 12.6µM* | ? | -5.8%
O=C(c1cccnc1)C1CCCN(Cc2ccc3c(c2)CN(C(=O)c2cnccn2)CCO3)C1 (configuration not stated) | . | i | . | . | . | .
Cc1cc(C)nc(SC2CC(=O)N(c3ccc(Br)cc3)C2=O)n1 (configuration not stated) | -1.5% | i | 0.0% | 25.3% | 7.5% | 4.7%
COc1cccc(-c2nc(-c3ccc(-c4ccccc4)nc3OC)no2)c1 | -0.9% | i | 0.5% | . | . | 2.1%
Cc1ccccc1C(=O)N1CCC(C(=O)Nc2ccccn2)CC1 | -0.9% | i | 5.8% | . | . | -7.1%
COc1ccc(S(=O)(=O)NNC(=O)c2cc3cc4ccccc4nc3s2)cc1 | -20.0% | i | -6.5% | ? | 22.4µM* | -4.3%
CCC(=O)Nc1cc2c(cc1Cl)-c1ccccc1C2 | 12.6µM* | i | 16.6% | . | . | 45.4%
O=C(Nc1ccc(Nc2ccccc2)cc1)C(Cl)Cl | -76.9% | ? | 12.6µM* | -26.5% | -2.7% | -15.8%
Cc1c(Cl)cccc1N1C(=O)CC(N(O)c2ccccc2)C1=O (configuration not stated) | -3.8% | i | -6.0% | 17.2% | -18.4% | 11.3%
O=C(Nc1ccccc1)O/N=C/c1ccc(F)cc1 | -9.7% | i | 3.3% | 10µM* | ? | .
Cc1cccc(NC(=S)NNC(=O)CCn2cc(C)cn2)c1 | -29.3% | i | -16.0% | 0.112µM* | 1µM* | 2.0%
CC(=O)NC(c1ccc(C(C)C)cc1)c1ccc2cccnc2c1O (configuration not stated) | -53.8% | ? | ? | 3.55µM* | 2.82µM* | 3.16µM*
CCOC(=O)c1c(S(=O)(=O)N2CCCC(C(=O)NCc3ccc(Cl)cc3)C2)c(C)n(C)c1C (configuration not stated) | -11.6% | i | -12.4% | . | . | -10.8%
C=CCN(CC=C)S(=O)(=O)c1ccc(NC(=S)NC(=O)/C=C/c2ccccc2)cc1 | -29.4% | i | ? | 2.51µM* | -19.6% | 7.9%
COCC1CCN(C(=O)c2cc(COc3ccc(F)cc3Cl)on2)C1 (configuration not stated) | -0.7% | i | 4.5% | . | . | .
CC[C@H](C)[C@H](NC(=O)[C@H](CO)NC(=O)[C@H](CC(C)C)NC(=O)[C@H](CO)NC(=O)[C@@H]1CCCN1C(=O)[C@H](CC(N)=O)NC(=O)[C@@H](N)CC(=O)O)C(=O)N[C@@H](CC(=O)O)C(=O)N[C@@H](CC(C)C)C(=O)N[C@H](C(=O)N[C@@H](Cc1ccccc1)C(=O)N[C@@H](Cc1cnc[nH]1)C(=O)N[C@@H](CC(C)C)C(=O)N[C@@H](CC(C)C)C(=O)N[C@@H](CCCNC(=N)N)C(=O)N[C@H](C(=O)N[C@@H](CC(C)C)C(=O)N[C@@H](CC(C)C)C(=O)N[C@@H](CCC(=O)O)C(=O)N[C@@H](CC(C)C)C(=O)N[C@@H](C)C(=O)N[C@@H](CCCNC(=N)N)C(=O)N[C@H](C(=O)N[C@@H](CCC(N)=O)C(=O)N[C@@H](CO)C(=O)N[C@@H](CCC(N)=O)C(=O)N[C@@H](CCCNC(=N)N)C(=O)N[C@@H](CCC(=O)O)C(=O)N[C@@H](CCCNC(=N)N)C(=O)N[C@@H](C)C(=O)N[C@@H](CCC(=O)O)C(=O)N[C@@H](CCC(N)=O)C(=O)N[C@@H](CC(N)=O)C(=O)N[C@@H](CCCNC(=N)N)C(=O)N[C@H](C(=O)N[C@H](C(=O)N[C@@H](Cc1ccccc1)C(=O)N[C@@H](CC(=O)O)C(=O)N[C@@H](CO)C(=O)N[C@H](C(N)=O)C(C)C)[C@@H](C)CC)[C@@H](C)CC)[C@@H](C)O)[C@@H](C)O)[C@@H](C)O | . | . | . | 0.2% | -12.8% | .
COc1ccc(Cn2c(=O)n(Cc3ccco3)c(=O)c3oc4ccccc4c32)cc1 | -10.0% | . | -13.7% | . | . | .
O=S(=O)(c1ccc(NC(=S)NN=C2CCCCC2)cc1)N1CCOCC1 | -5.1% | i | -1.8% | 8.91µM* | ? | -4.0%
CCOC(=O)Cn1c(=N)n(Cc2ccc(C(C)(C)C)cc2)c2ccccc21 | -51.5% | ? | ? | . | . | -13.1%
CC1=NN(C(N)=S)C(=O)C1N=Nc1ccccc1C(=O)O (configuration not stated) | 6.5% | ? | 8.1% | 13.2%[1.91 µM] | -1.0% | .
N#C/C(=C(/O)COC(=O)CCc1ccc(S(=O)(=O)N2CCOCC2)cc1)c1nc2ccccc2[nH]1 | -22.0% | ? | -5.1% | 8.91µM* | 20µM* | ?
COC(=O)c1c(OCc2cccnc2)cc(=O)n2c1CCN(C(=O)c1ccc(OC)c(F)c1)CC2 | . | i | . | . | . | .
C/C(CC(=O)Nc1ccc(N(C)C)cc1)=N\NC(=O)c1ccc(Cl)cc1Cl | -1.9% | i | ? | 11.2µM* | -10.9% | 9.9%
CCOC(=O)N1CCN(CC(=O)Nc2c(C(=O)OC)[nH]c3ccc(Cl)cc23)CC1 | -13.7% | i | ? | ? | 7.94µM* | -9.3%
O=C(c1cc(COc2cccc3cnccc23)on1)N1CCCC(CCCO)C1 (configuration not stated) | -8.5% | i | -5.2% | ? | 2.82µM* | -38.4%

Compound activity (PubChem)
